# Test results from PubChem BioAssay (NCATS).
# Where “and” joins values, the source holds several entries; their conditions need not be identical. Identical values can stand only once. Results filed as inconclusive are left out. Entries that show only a call come without a potency. A structure can be active in one record and inactive in another. Calls of active or inactive are those of the source. Unless noted, calls come from the whole dose curve.
# Assays:
# [1] = Cytotoxicity counterscreen for inhibitors of SARS-CoV-2 cell entry (AID 1645845); note: nearly all actives have a fitted effect of over 50% in size
# Outline: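 Counterscreen run in the same HEK293-ACE2 line as the pseudotyped-particle entry assay, without particles. Viability after 48 h at 37 C was read as ATP luminescence, scaled between cell-containing and cell-free wells.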
# [2] = Primary qHTS to identify inhibitors of SARS-CoV-2 cell entry (AID 1645846); details: activity change, negative = inhibition: at 57.1 µM (top of the series) unless noted; note: nearly all actives have a fitted effect of over 45% in size; note: potency is the fitted concentration of half-maximal effect
# Outline: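 Entry measured by luciferase signal 48 h after adding SARS-CoV-2-S pseudotyped MLV particles to HEK293-ACE2 cells preincubated 1 h with compounds. Normalisation: bald particles and spike particles.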
# Papain (Carica papaya) = Papain (Carica papaya) (UniProt P00784); experiment: Primary qHTS assay for inhibitors of the protease papain (AID 1645873; active = well fitted curve in the direction sought with a large enough effect; an effect the other way counts as inactive or inconclusive;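 note: papain turnover of Z-FR-AMC read as the AMC fluorescence gain over 10 min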)
# [3] = VSVG counterscreen qHTS to identify inhibitors of SARS-CoV-2 cell entry (AID 1645847); note: nearly all actives have a fitted effect of over 65% in size; note: potency is the fitted concentration of half-maximal effect
# Outline: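 Luminescence read after 48 h infection at 37 C with VSV-G-pseudotyped MLV particles, following 1 h compound exposure of Expi293F cells stably expressing human ACE2; scaled between bald particle and VSV-G particle wells.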
# [4] = Primary qHTS for inhibitors of nuclear receptor binding SET domain protein 2 (NSD2) in an isogenic RCH-ACV NSD2 p.E1099K mutant (9B) (AID 1645876; active = well fitted curve in the direction sought with a large enough effect; an effect the other way counts as inactive or inconclusive; note: nearly all actives have a fitted effect of over 70% in size; note: potency is the fitted concentration of half-maximal effect)
# [5] = Primary qHTS for inhibitors of nuclear receptor binding SET domain protein 2 (NSD2) in an RCH-ACV wild type WT cells (2C) (AID 1645877; active = well fitted curve in the direction sought with a large enough effect; an effect the other way counts as inactive or inconclusive; note: nearly all actives have a fitted effect of over 70% in size; note: potency is the fitted concentration of half-maximal effect)
# [6] = target: Rap guanine nucleotide exchange factor 3 (Homo sapiens) (UniProt O95398); experiment: Confirmatory qHTS for agonist of cAMP-regulated guanine nucleotide exchange factor 3 (EPAC1) (AID 1645881; active = well fitted curve in the direction sought with a large enough effect; an effect the other way counts as inactive or inconclusive;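 note: EPAC1 catalysed release of BODIPY-GDP from Rap1B seen as fluorescence loss; nearly all actives have a fitted effect of over 75% in size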)
# [7] = target: Rap guanine nucleotide exchange factor 4 (Homo sapiens) (UniProt Q8WZA2); experiment: Confirmatory qHTS for agonist of cAMP-regulated guanine nucleotide exchange factor 4 (EPAC2) (AID 1645884; active = well fitted curve in the direction sought with a large enough effect; an effect the other way counts as inactive or inconclusive;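 note: nucleotide exchange releases bodipy-GDP from Rap1 and this lowers its fluorescence; nearly all actives have a fitted effect of over 65% in size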)
# [8] = target: Rap guanine nucleotide exchange factor 4 (Homo sapiens) (UniProt Q8WZA2); experiment: Confirmatory qHTS for antagonist of cAMP-regulated guanine nucleotide exchange factor 4 (EPAC2) (AID 1645885; active = well fitted curve in the direction sought with a large enough effect; an effect the other way counts as inactive or inconclusive; note: nearly all actives have a fitted effect of over 25% in size)
# [9] = NCATS anti-infectives library activity on HEK293 viability as a counter-qHTS vs the C. elegans viability qHTS (AID 1745854; active = well fitted curve in the direction sought with a large enough effect; an effect the other way counts as inactive or inconclusive)
# Outline: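 Cytotoxicity counter-screen to a worm viability qHTS: CellTiter-Glo luminescence read 10 min after reagent addition. Compounds (final up to 41.7 uM, a 1:5 dilution series) incubated 24 hr at 37C with 1,500 HEK293 cells per well; digitonin control.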
# [10] = target: Catechol O-methyltransferase (Homo sapiens) (UniProt P21964); experiment: Confirmatory Screen for Target Class Profiling of Small Molecule Inhibitors of Methyltransferases (AID 1745852); details: MTase-Glo luminescence, SAH detection, recombinant enzyme; measured here: COMT max response; stronger effect = lower value
# [11] = target: Guanidinoacetate N-methyltransferase (Homo sapiens) (UniProt Q14353); experiment: as above; details: MTase-Glo luminescence, SAH detection, recombinant enzyme; activity change, negative = inhibition: at 57.3 µM (top of the series)
# [12] = target: Nicotinamide N-methyltransferase (Homo sapiens) (UniProt P40261); experiment: as above; details: MTase-Glo luminescence, SAH detection, recombinant enzyme; measured here: NNMT max response; stronger effect = lower value
# [13] = target: Phenylethanolamine N-methyltransferase (Homo sapiens) (UniProt P11086); experiment: as above; details: MTase-Glo luminescence, SAH detection, recombinant enzyme; measured here: PNMT max response; stronger effect = lower value
# Phenylethanolamine N-methyltransferase (Homo sapiens), sequence (P11086 whole entry, looked up): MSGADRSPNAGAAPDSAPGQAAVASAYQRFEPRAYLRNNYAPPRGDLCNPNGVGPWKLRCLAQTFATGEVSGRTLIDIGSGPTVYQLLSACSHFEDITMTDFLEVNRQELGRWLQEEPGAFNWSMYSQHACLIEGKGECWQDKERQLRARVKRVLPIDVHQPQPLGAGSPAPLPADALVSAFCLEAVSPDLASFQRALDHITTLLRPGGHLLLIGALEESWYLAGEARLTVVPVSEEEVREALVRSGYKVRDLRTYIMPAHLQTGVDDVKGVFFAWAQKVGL
# Rap guanine nucleotide exchange factor 4 (Homo sapiens), sequence (Q8WZA2 whole entry, looked up): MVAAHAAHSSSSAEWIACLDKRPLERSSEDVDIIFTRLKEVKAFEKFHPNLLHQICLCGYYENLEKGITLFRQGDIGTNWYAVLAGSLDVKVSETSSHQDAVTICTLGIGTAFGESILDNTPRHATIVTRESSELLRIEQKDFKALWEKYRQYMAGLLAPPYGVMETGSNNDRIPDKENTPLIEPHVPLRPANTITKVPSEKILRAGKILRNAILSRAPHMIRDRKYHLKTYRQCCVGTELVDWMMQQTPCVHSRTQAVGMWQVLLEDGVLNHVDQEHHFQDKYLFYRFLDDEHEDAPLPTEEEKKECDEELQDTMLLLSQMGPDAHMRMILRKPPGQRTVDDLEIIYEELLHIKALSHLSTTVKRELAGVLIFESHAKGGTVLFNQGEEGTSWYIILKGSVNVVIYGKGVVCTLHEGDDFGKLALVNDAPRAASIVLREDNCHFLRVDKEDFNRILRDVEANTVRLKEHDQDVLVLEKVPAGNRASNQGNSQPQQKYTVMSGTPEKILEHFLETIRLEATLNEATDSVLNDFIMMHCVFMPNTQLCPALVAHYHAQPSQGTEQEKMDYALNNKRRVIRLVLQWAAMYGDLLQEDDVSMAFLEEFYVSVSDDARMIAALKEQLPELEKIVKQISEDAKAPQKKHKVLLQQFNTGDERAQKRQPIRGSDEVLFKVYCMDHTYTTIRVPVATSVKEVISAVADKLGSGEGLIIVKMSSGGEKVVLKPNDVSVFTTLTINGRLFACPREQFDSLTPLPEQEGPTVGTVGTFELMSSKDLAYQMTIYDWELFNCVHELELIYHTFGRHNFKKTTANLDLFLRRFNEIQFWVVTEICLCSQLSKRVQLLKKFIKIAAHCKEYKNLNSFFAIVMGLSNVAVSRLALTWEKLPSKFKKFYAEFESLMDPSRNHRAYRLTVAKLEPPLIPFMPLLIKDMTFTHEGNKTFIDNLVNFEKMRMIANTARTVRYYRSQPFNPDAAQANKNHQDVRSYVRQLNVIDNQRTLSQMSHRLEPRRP
# Papain (Carica papaya), sequence (P00784 whole entry, looked up): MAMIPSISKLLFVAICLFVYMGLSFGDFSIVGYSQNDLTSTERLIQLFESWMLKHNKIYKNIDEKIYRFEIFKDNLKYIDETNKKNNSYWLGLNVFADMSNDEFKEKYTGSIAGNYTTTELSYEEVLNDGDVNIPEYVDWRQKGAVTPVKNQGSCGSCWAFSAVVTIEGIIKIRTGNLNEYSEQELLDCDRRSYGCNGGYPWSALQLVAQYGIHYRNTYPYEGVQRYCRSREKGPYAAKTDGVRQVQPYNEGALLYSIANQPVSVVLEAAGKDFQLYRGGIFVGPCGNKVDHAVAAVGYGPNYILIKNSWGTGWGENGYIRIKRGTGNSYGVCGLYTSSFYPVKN
# Nicotinamide N-methyltransferase (Homo sapiens), sequence (P40261 whole entry, looked up): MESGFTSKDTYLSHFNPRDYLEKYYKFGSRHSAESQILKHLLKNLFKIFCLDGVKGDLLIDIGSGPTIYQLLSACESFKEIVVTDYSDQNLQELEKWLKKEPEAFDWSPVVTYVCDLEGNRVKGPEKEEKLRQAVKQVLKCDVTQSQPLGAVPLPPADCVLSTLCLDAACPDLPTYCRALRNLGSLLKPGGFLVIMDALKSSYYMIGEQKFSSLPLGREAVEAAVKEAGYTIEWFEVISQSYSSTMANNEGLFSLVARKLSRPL
# Rap guanine nucleotide exchange factor 3 (Homo sapiens), sequence (O95398 whole entry, looked up): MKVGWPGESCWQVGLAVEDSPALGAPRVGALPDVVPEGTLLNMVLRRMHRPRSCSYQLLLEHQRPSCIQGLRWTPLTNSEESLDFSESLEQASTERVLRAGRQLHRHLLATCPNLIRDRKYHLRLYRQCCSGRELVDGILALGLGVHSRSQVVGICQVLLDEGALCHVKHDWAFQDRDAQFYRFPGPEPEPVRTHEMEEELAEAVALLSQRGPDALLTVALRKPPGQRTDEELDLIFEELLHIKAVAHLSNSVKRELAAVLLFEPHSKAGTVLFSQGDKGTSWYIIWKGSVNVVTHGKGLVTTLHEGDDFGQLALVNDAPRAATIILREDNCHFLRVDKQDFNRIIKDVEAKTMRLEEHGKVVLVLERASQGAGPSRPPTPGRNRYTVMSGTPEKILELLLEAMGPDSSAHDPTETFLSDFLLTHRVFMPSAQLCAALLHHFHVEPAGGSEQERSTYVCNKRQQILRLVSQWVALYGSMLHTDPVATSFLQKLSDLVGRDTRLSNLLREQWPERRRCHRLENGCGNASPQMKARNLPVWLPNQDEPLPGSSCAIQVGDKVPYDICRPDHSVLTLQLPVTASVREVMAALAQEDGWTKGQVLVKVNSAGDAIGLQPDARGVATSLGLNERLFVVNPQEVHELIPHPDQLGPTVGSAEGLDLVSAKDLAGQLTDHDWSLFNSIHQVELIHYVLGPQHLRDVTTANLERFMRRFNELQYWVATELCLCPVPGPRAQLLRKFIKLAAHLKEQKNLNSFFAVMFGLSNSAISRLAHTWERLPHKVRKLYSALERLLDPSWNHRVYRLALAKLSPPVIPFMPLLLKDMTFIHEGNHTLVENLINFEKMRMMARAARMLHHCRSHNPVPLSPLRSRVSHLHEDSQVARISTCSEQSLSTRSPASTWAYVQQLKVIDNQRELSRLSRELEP
# Catechol O-methyltransferase (Homo sapiens), sequence (P21964 whole entry, looked up): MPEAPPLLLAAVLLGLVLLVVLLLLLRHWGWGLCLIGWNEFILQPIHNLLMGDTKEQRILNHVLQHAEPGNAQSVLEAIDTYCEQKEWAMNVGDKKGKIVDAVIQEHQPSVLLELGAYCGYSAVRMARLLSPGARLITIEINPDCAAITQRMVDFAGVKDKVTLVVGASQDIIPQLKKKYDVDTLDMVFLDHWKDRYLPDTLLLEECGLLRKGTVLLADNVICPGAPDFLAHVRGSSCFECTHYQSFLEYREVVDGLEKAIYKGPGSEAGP
compound,measurement,setting,value
COCCNCCCn1c(C(=O)CF)c(-c2ccc(C)cc2)c2c(N)ncnc21,Potency,[1],inactive
same,Potency,[2],inactive
C[N+](C)(C)CC(=O)O,Potency,[1],inactive
same,"activity change, negative = inhibition",[2],-0.459% and -19.8%
same,Potency,Papain (Carica papaya),inactive
NC(=O)C1CCCc2c1[nH]c1ccc(Cl)cc21 (stereo not drawn),Potency,[1],inactive
same,Potency,[2],inactive
CCCCCN(CCC12CC3CC(CC(C3)C1)C2)C(=O)NCCCc1ccncc1,Potency,[1],inactive
same,"activity change, negative = inhibition",[2],-12.6%
COc1ccc(-c2c(-c3ccc(O)cc3O)n[nH]c2C)cc1,Potency,[1],inactive
same,"activity change, negative = inhibition",[2],-56.7%
same,Potency,[3],12.4 µM (active)
COC(=O)c1ccc2c(C(=Nc3ccc(N(C)C(=O)CN4CCN(C)CC4)cc3)c3ccccc3)c(O)[nH]c2c1,Potency,[1],inactive
same,Potency,[2],17.8 µM (active)
same,"activity change, negative = inhibition",[2],-18.4%
CC(=O)OCCN1C(=O)c2c(C)nc3ccc(S(=O)(=O)N4CCOCC4)cc3c2C1=O,Potency,[1],inactive
same,"activity change, negative = inhibition",[2],2.17%
O=C(Nc1ccncc1)C(=O)c1cn(Cc2ccc(Cl)cc2)c2ccccc12,Potency,[1],inactive
same,"activity change, negative = inhibition",[2],-75.6%
same,Potency,[3],0.961 µM (active)
same,Potency,[4],0.263 µM (active)
same,Potency,[5],0.235 µM (active)
COc1c(Cl)cc2c([nH]c3cnccc32)c1NC(=O)c1cccnc1C,Potency,[1],inactive
same,"activity change, negative = inhibition",[2],-30.2%
same,Potency,[3],inactive
CCCCOCCOc1nc(-c2ccc(C(=O)O)c(F)c2)sc1C,Potency,[1],inactive
same,"activity change, negative = inhibition",[2],-25.8%
same,Potency,[3],inactive
CN(C)[C@@H]1C(=O)C(C(N)=O)=C(O)[C@@]2(O)C(=O)C3=C(O)c4c(O)cccc4[C@@](C)(O)[C@H]3[C@H](O)[C@@H]12,Potency,[1],inactive
same,Potency,[2],inactive
same,"activity change, negative = inhibition",[2],-8.27%
same,Potency,[5],inactive
same,outcome,[6],inactive
same,outcome,[7],inactive
same,Potency,[8],inactive
Cc1cc(Nc2nc(N[C@@H](C)c3ncc(F)cn3)ncc2Cl)n[nH]1,Potency,[1],inactive
same,"activity change, negative = inhibition",[2],-52.3%
same,Potency,[3],6.81 µM (active)
COc1ccc2cc(CCC(C)=O)ccc2c1,Potency,[1],inactive
same,Potency,[2],inactive
Nc1ccccc1NC(=O)c1ccc(CNC(=O)OCc2cccnc2)cc1,Potency,[1],inactive
same,Potency,[2],inactive
CC(C[N+](C)(C)C)OC(N)=O (stereo not drawn),Potency,[1],inactive
same,Potency,[2],inactive
same,"activity change, negative = inhibition",[2],-6.96%
CC(C)CCCC(C)CCCC(C)CCCCC(C)CCCC(C)CCCC(C)C (stereo not drawn),Potency,[1],inactive
same,"activity change, negative = inhibition",[2],-16.5%
COc1cc(Nc2ncc3c(n2)-c2ccc(Cl)cc2C(c2c(F)cccc2OC)=NC3)ccc1C(=O)O,Potency,[1],inactive
same,"activity change, negative = inhibition",[2],-83%
same,Potency,[3],0.108 µM (active)
COc1cc2nc(-c3ccc(N4CCN(C)CC4)cc3)nc(NCCN3CCOCC3)c2cc1OC,Potency,[1],inactive
same,"activity change, negative = inhibition",[2],-14.2%
CSCC[C@@H](NC(=O)[C@@H](Cc1ccccc1)NC(=O)CNC(=O)CNC(=O)[C@@H](N)Cc1ccc(O)cc1)C(=O)O,Potency,[1],inactive
same,"activity change, negative = inhibition",[2],-0.623%
same,Potency,[4],inactive
same,Potency,[5],inactive
O=S(=O)(F)Cc1ccccc1,Potency,[1],inactive
same,"activity change, negative = inhibition",[2],-1.91%
same,Potency,[4],inactive
same,Potency,[5],inactive
same,Potency,[9],inactive
O=C(Oc1ccc([N+](=O)[O-])cc1)N1CCC(C(O)(c2ccc3c(c2)OCO3)c2ccc3c(c2)OCO3)CC1,Potency,[1],inactive
same,"activity change, negative = inhibition",[2],-17.3%
same,Potency,[4],inactive
same,Potency,[5],inactive
same,Potency,[9],inactive
O=C(c1cc(Cc2n[nH]c(=O)c3ccccc23)ccc1F)N1CCN(C(=O)C2CC2)CC1,Potency,[1],inactive
same,Potency,[3],21.5 µM (active)
CN[C@@H]1Cc2cccc3[nH]c(=O)n(c23)C1,Potency,[1],inactive
same,"activity change, negative = inhibition",[2],4.06%
same,Potency,[4],inactive
same,Potency,[5],inactive
CC(C)NC(C)Cc1ccc(I)cc1 (stereo not drawn),Potency,[1],inactive
same,Potency,Papain (Carica papaya),inactive
same,activity,[10],0.93%
same,"activity change, negative = inhibition",[11],2.72%
same,activity,[12],-9.49%
same,activity,[13],2.34%
